GoLoco inh red: inhibitors of human Gai1-RGS12 GoLoco interaction (red fluorophore); Gai1:RGS12 GoLoco peptide FP, rhodamine, 10 min; Potency, µM (titrated, usually from 61.6 µM), without a hit: at the highest dose activity, negative = inhibition, most hits filed as inhibitors; 230,000 compounds, 0.44% hits; AID 880; active = well fitted inhibition curve with a large enough effect, not every such curve was filed as active; inactive = no such curve, though single readings can be large or run the other way; note: nearly all actives have a fitted effect of over 30% in size
TexasRed fluor: alters Texas Red total fluorescence, flagging assay interference; TRb/SRC2 Texas Red total fluorescence interference; Potency, µM (top dose mostly 106 µM), without a hit: at the highest dose fluorescence change, negative = quenching; 280,000 compounds, 0.29% hits; AID 1479; active = well fitted curve in either direction with a large enough effect; inconclusive = small, poorly fitted or top-dose-only effect
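Flags fluorescent or light-absorbing compounds by total fluorescence, S + 2P, at 555 nm excitation and 632 nm emission. Mixture: 20 nM Texas Red SRC2 peptide, 0.6 uM human TRb LBD, 1 uM T3, 5% DMSO; compound exposure 5 h at ambient temperature.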
APE1 inh: inhibitors of human APE1 endonuclease. recombinant APE1, TAMRA/BHQ-2 abasic DNA cleavage fluorescence. Potency, µM (series often up to 65.8 µM), without a hit: at the top dose activity change, negative = inhibition, hits mostly inhibitors. 350,000 compounds, 0.35% hits. AID 2517;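 note: plate controls were vehicle for no effect and reference inhibitor for full effect; nearly all actives have a fitted effect of over 55% in size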
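Kinetic fluorescence read (525 ex/598 em nm, three reads 60 s apart) of AP-site incision; signal = third minus first read. Enzyme 0.75 nM, dual-labelled THF duplex 50 nM, compound preincubation 15 min RT.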
RECQ1 inh: RECQ1 (human) helicase inhibition. RECQ1 DNA unwinding, red fluorescence kinetic read. AID 2549. P46063. 240,000 compounds, 0.54% hits. Potency, µM (series often up to 57.3 µM), without a hit: top-dose activity, negative = inhibition, usual class: inhibitors;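 note: plate controls were vehicle for no effect and no enzyme for full effect; nearly all actives have a fitted effect of over 30% in size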
Target sequence (P46063 whole entry, looked up): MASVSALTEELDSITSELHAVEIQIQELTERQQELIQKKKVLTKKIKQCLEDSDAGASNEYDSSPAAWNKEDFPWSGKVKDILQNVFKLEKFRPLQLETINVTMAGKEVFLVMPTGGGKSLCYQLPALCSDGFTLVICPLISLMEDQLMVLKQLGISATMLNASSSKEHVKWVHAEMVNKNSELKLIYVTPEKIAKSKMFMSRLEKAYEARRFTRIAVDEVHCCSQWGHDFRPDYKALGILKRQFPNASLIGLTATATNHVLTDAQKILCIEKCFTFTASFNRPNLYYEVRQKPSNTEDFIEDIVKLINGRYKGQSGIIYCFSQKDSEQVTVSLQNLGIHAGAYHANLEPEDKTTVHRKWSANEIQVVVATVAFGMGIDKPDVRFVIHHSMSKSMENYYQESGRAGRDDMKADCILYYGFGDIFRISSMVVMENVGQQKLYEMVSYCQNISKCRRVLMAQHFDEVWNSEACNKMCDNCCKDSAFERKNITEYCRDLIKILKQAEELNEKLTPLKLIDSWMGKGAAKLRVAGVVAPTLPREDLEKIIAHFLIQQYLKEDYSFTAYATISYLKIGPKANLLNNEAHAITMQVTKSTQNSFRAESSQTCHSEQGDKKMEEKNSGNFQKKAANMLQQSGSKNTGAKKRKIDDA
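50 nM RECQ1T1 preincubated 15 min with compound in Tris pH 8.0 buffer with MgCl2, DTT, Tween-20 and 2.5 ug/ml poly(dI-dC); started with 200 nM TAMRA/BHQ-2 forked duplex and 2 mM ATP. Unwinding read as fluorescence (525/598 nm), two reads 2 h apart.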
BLM helicase inh: Bloom syndrome helicase (human) inhibition; Potency, µM (series often up to 56.1 µM), for the others: top-dose activity change, negative = inhibition, usual class: inhibitors; recombinant BLM DNA unwinding, fluorescence dequenching; P54132; 350,000 compounds, 0.2% hits;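 note: plate controls were vehicle for no effect and no enzyme for full effect; nearly all actives have a fitted effect of over 35% in size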
TRb SRC2 PPI: TRbeta-SRC2 interaction inhibition | P10828 | TRbeta-SRC2 peptide binding, fluorescence polarization; receptor liganded with 1 µM T3 | Potency, µM (series often up to 106 µM), for inactives: at the top dose activity change, negative = inhibition, usual class: inhibitors | 280,000 compounds, 0.065% hits | AID 1469;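 note: plate controls were bound peptide for no effect and peptide without receptor for full effect; nearly all actives have a fitted effect of over 50% in size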
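Fluorescence polarization of 20 nM Texas Red SRC2 peptide with 0.6 uM human TRb ligand-binding domain, in Tris buffer with 1uM T3 and 5% DMSO. Incubated 5 hr ambient; normalized to unbound and bound controls.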
An asterisk follows results filed as active; i = inactive; ? = inconclusive; . = not tested or not shown; [ ] = dose if it differs, or a comment. Only some compounds are listed: those with a hit (about 0.9% of all), similar ones and a draw of the others. Unless noted, calls come from the whole dose curve; as a rule, active = well fitted curve in the direction sought with a large enough effect; inconclusive = small, poorly fitted or top-dose-only effect, or another doubt; inactive = no such curve, though single readings can be large; an effect the other way counts as inactive or inconclusive. Unless noted, % is set by controls: 0 for no effect and ±100 for the full control effect; potency is the fitted concentration of half-maximal effect.

SMILES | GoLoco inh red | TexasRed fluor | APE1 inh | RECQ1 inh | BLM helicase inh | TRb SRC2 PPI
COc1cccc(/C=N/Nc2nc(Nc3ccc([N+](=O)[O-])cc3)nc(N3CCCC3)n2)c1O | -3% | -3% | -12% | ? | 28µM* | 2%
CCn1c(CN2CCCCC2)nc2cc(NC(=O)c3ccc([N+](=O)[O-])cc3)ccc21 | . | -11% | . | . | -2% | -4%
Cc1ccccc1Cn1c(CN2CCCC(C)C2)nc2c1c(=O)n(C)c(=O)n2C (stereo unspecified) | . | 0% | . | . | 1% | -3%
CC[C@H]1OC(=O)[C@H](C)C(=O)[C@H](C)[C@@H](O[C@@H]2O[C@H](C)C[C@H](N(C)C)[C@H]2O)[C@](C)(OC)C[C@@H](C)C(=O)[C@H](C)[C@H]2N(CCCCn3cnc(-c4cccnc4)c3)C(=O)O[C@]12C | . | . | -4% | . | . | .
COc1ccc(C2=Nn3c(nnc3-c3ccccc3C(F)(F)F)SC2)cc1OC | . | . | -12% | . | . | .
COc1cc(CN(C(=S)NCC(=O)NC2CC2)C2CCCC2)cc(OC)c1OC | 12% | 0.089µM*[quencher] | 9% | -14% | 3% | ?
Cc1ccccc1Cn1c2ccccc2c2cnn(CC(=O)NCCc3ccccc3)c(=O)c21 | . | -5% | . | . | -1% | 5%
COc1ccc(-c2[nH]c3ccccc3c2SCCNC(=O)c2cc(OC)c(OC)c(OC)c2)cc1 | . | -5% | . | . | -13% | 9%
Nc1cc(Cl)c(O)c(Cl)c1 | . | ? | . | . | . | -13%[201 µM]
COC(=O)c1cc2sc(C)cc2n1Cc1nc(-c2ccc(C)cc2)oc1C | . | 89µM*[quencher] | . | . | -7% | -15%
Cn1cc(S(=O)(=O)N2CCCC2)cc1C(=O)Nc1ccc(C(F)(F)F)cc1 | . | 45µM*[quencher] | . | . | -9% | -10%
O=C(OC[C@H]1O[C@@H](OC(=O)c2cc(O)c(O)c(OC(=O)c3cc(O)c(O)c(O)c3)c2)[C@H](OC(=O)c2cc(O)c(O)c(OC(=O)c3cc(O)c(O)c(O)c3)c2)[C@@H](OC(=O)c2cc(O)c(O)c(OC(=O)c3cc(O)c(O)c(O)c3)c2)[C@@H]1OC(=O)c1cc(O)c(O)c(OC(=O)c2cc(O)c(O)c(O)c2)c1)c1cc(O)c(O)c(OC(=O)c2cc(O)c(O)c(O)c2)c1 | . | . | 0.0053µM* | . | . | .
Cc1nc2ccccc2n2c(O)c(CC(=O)O)cc12 | 13µM* | 26% | -7% | -16% | -2% | ?
O=C(NCc1ccco1)c1ccc(Cn2c(SCc3ccccc3)nc3cccnc32)cc1 | . | 3% | . | . | -4% | 3%
Cc1ccc2c(c1)c(=O)c(C(=O)c1ccc3c(c1)OCO3)cn2Cc1ccc(Cl)cc1 | . | -24% | . | . | -13% | 4%
CC(C)Cc1nn2cc(-c3cccc(Br)c3)nc2s1 | . | 0% | . | . | -2% | -1%
C[C@@]12CCC[C@H]1C1CC[C@H]3C[C@H](O)CC[C@]3(C)C1CC2 (stereo partly specified) | 2% | 1% | 3% | 1% | . | -1%
CCCCCCCCCCCCCCCCN(C)C | . | -3%[201 µM] | . | . | . | 0%[201 µM]
CCc1ccc(-n2c(-c3ccccc3)c(C)n3c4c(=O)n(C)c(=O)n(C)c4nc23)cc1 | . | 56µM*[quencher] | . | . | -2% | -17%
CCOc1ccc(CNC(=O)c2cnc3sc(N4CCOCC4)nn3c2=O)cc1OC | . | 1995µM*[quencher] | . | . | 3% | ?
C[n+]1cnn2c1SCC1(COC1)C2 | 10µM* | -3% | -10% | i | 0% | -16%
CCOc1ccccc1CNC(=O)c1nc(-c2ccc(Cl)cc2)n2c1CCCCC2 | . | ? | . | . | -10% | 5%
Cc1cc(-c2ccccc2C(=O)O)on1 | -9% | -3% | -3% | -1% | -6% | -23%
CN1CC[n+]2c(CN3C(=O)c4ccccc4C3=O)csc21 | 18µM* | -4% | 0% | -15% | 2% | 0%
N#C/C(=C\c1cc(Br)c(O)c(Br)c1)c1nc2ccccc2c(=O)[nH]1 | . | -4% | . | . | 13µM* | 2%
CN(C)c1ccc(NC2=C(Cl)C(=O)c3ccccc3C2=O)cc1 | -32% | -22% | -3% | i | -19% | -30%
COc1cc(C(=O)Oc2ccccc2/C=N/NC(=O)c2ccc(Cl)cc2)cc(OC)c1OC | -10% | 1% | -10% | 22µM* | -4% | 1%
CC(=O)c1ccc(NC(=O)c2noc3c2CCC3)cc1 | 1% | 0% | ? | ? | -28% | -5%
CC(=O)Nc1ccc(S(=O)(=O)NCc2ccc3[nH]c(C)cc3c2)cc1 | 13% | -2% | -1% | i | -2% | 11%
Cc1cccc(C)c1-n1c(SCC(=O)Nc2ccc(F)cc2)nnc1-c1cccc([S+](=O)([O-])N2CCCC2)c1 | . | . | -3% | . | . | .

Screening data deposited in PubChem BioAssay by National Center for Advancing Translational Sciences (NCATS).
